“And” between values parts separate entries of the source, which are not always exact repeats. Equal entries are not always repeated. Results filed as inconclusive are left out. Where a call stands in place of a potency, no number is given. Values without a mark were called inactive. The source made the active and inactive calls. Unless noted, the call rests on the fitted dose curve; in most records, active means well fitted curve in the direction sought with a large enough effect in the repeat runs; inconclusive means weak or mixed curves; inactive means no such curve, though single readings can be large; an effect the other way counts as inactive or inconclusive.
Legend:
[1] = qHTS assay to identify aromatase inhibitors - cell viability counter screen (AID 743084);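 further: cells stimulated with testosterone during compound exposure; nearly all actives have a fitted effect of over 55% in size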; further: potency means the concentration at half of the fitted maximal effect
[2] = target: Aryl hydrocarbon receptor (Homo sapiens) (UniProt P35869); assay: qHTS assay to identify small molecule that activate the aryl hydrocarbon receptor (AhR) signaling pathway (AID 743085); further: nearly all actives have a fitted effect of over 15% in size; further: potency means the concentration at half of the fitted maximal effect;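 on activation: HG2L7.5c1 human HepG2 liver cells with stably integrated DRE-driven firefly reporter; series mostly up to about 70 µM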
Sequence of Aryl hydrocarbon receptor (Homo sapiens) (P35869 whole entry, looked up): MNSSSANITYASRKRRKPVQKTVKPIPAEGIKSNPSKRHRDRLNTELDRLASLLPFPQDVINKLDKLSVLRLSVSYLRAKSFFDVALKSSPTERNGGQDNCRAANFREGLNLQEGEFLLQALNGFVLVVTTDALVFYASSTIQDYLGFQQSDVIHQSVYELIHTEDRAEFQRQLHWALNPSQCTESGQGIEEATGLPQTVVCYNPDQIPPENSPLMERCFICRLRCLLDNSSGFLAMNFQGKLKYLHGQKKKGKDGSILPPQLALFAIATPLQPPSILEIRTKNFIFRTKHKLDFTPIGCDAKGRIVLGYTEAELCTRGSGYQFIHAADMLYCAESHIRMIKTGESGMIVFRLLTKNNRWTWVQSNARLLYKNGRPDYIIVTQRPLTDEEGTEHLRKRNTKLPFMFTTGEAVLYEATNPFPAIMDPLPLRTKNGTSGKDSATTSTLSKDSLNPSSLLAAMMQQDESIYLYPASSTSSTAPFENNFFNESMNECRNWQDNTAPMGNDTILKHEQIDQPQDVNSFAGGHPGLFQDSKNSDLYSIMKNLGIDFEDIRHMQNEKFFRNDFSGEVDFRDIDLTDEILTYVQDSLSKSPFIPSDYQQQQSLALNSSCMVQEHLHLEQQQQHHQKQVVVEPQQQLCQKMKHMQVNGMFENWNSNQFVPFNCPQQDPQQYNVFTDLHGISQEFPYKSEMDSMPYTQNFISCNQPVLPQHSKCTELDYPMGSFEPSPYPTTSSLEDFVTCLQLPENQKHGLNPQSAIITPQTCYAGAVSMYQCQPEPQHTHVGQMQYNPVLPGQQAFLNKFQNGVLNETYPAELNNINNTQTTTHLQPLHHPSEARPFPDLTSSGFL
Outline: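 AhR agonist activity is inferred from enhanced light output of a DRE-controlled firefly luciferase reporter in HepG2 cells, measured with ONE-Glo following 24 h treatment at 37C.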

[3] = qHTS assay to identify small molecule that activate the aryl hydrocarbon receptor (AhR) signaling pathway - cell viability counter screen (AID 743086); further: nearly all actives have a fitted effect of over 45% in size; further: potency means the concentration at half of the fitted maximal effect
Outline: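 HepG2-AhR-luc (HG2L7.5c1) cells, 4000/well, were preincubated 5 h at 37C, exposed to compound in qHTS format for 24 hr at 37C, then given CellTiter-Fluor for 30 min; viability was read as fluorescence in the reporter wells.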

[4] = qHTS assay to identify small molecule phospholipidosis (PLD) inducers (AID 1259344; active means well fitted curve in the direction sought with a large enough effect; an effect the other way counts as inactive or inconclusive)
Outline: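 HepG2 cells grown on collagen I take up LipidTOX Red while exposed to compound for 24 h; after fixation they are imaged at 20x and pit metrics are extracted.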

[5] = target: Peroxisome proliferator-activated receptor gamma (Homo sapiens) (UniProt P37231); assay: qHTS assay to identify small molecule agonists of the peroxisome proliferator-activated receptor gamma (PPARg) signaling pathway (AID 743094; active means well fitted activation curve with a large enough effect in the signal ratio in the repeat runs, not every such curve was filed as active; the % refers to the signal ratio)
Sequence of Peroxisome proliferator-activated receptor gamma (Homo sapiens) (P37231 whole entry, looked up): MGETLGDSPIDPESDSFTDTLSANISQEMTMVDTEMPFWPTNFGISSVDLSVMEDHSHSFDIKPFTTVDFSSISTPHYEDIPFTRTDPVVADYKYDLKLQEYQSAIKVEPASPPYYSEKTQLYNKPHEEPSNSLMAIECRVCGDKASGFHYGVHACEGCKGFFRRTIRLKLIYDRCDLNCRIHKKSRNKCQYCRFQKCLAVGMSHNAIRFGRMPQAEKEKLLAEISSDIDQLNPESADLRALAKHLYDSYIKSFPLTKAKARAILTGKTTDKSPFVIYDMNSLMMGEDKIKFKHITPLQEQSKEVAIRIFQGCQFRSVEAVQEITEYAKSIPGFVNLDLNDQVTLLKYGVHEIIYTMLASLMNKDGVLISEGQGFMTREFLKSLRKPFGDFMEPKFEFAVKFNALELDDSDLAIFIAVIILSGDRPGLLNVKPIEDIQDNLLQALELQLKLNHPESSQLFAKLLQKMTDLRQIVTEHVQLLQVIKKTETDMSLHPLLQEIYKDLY
Outline: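 GeneBLAzer PPARg UAS-bla HEK293H cells were plated, rested 5 h, then exposed to compounds for 17 h at 37C. Beta-lactamase activity was read by LiveBLAzer B/G FRET substrate fluorescence after 1 h at room temperature.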

Structure (SMILES)	Potency [1]	Potency [2]	Potency [3]	Potency [4]	Potency [5]	PLD induction [4]
COc1cc(S(C)=O)ccc1-c1nc2ncccc2[nH]1 (centres undefined)	inactive	2.11 µM (active)	inactive	inactive		
C=C[C@]1(C)C[C@@H](OC(=O)CO)[C@]2(C)[C@H](C)CC[C@]3(CCC(=O)[C@H]32)[C@@H](C)[C@@H]1O	inactive	inactive	inactive	inactive	inactive	
Cc1cc(-n2c(=O)[nH]c(=O)n(C)c2=O)ccc1Oc1ccc(S(=O)(=O)C(F)(F)F)cc1	inactive	inactive	inactive	inactive		
CCOC(=O)COc1ccc2c(C)c(CCN(CC)CC)c(=O)oc2c1	inactive	inactive	inactive		inactive	-3.34% [at 7.66 µM]
CCC(=O)OCC(=O)[C@@]1(OC(=O)CC)[C@@H](C)C[C@H]2[C@@H]3CCC4=CC(=O)C=C[C@]4(C)[C@@]3(Cl)[C@@H](O)C[C@@]21C	inactive	10.6 µM (active)	inactive	inactive		
CC(C)CN(C[C@@H](O)[C@H](Cc1ccccc1)NC(=O)O[C@H]1CO[C@H]2OCC[C@H]21)S(=O)(=O)c1ccc(N)cc1	inactive	inactive	inactive	inactive		
Cc1ccccc1CNc1ncnc2c1ncn2[C@@H]1O[C@H](CO)[C@@H](O)[C@H]1O	inactive	inactive	inactive	inactive		
C[N+]1(C)CCN(CC(O)(c2ccccc2)C2CCCCC2)CC1 (centres undefined)	inactive	inactive	inactive	inactive		
CCOC(=O)[C@H](CCc1ccccc1)N[C@H]1CCCN2CCC[C@@H](C(=O)O)N2C1=O	inactive	inactive	inactive	inactive		
C/C(=C(\CCOC(=O)c1ccccc1)SS/C(CCOC(=O)c1ccccc1)=C(/C)N(C=O)Cc1cnc(C)nc1N)N(C=O)Cc1cnc(C)nc1N	inactive	inactive	inactive	inactive		
CCCCCCCCCCCCCCCC(=O)OC[C@@H](COP(=O)([O-])OCC[N+](C)(C)C)OC(=O)CCCCCCCCCCCCCCC	inactive	inactive	inactive		inactive	-0.903% [at 1.53 µM]
COC(=O)CCC(=O)CN	inactive	inactive	inactive	inactive		
CCC(C)[C@H]1O[C@]2(C=C[C@@H]1C)C[C@@H]1C[C@@H](C/C=C(\C)[C@@H](O[C@H]3C[C@H](OC)[C@@H](O[C@H]4C[C@H](OC)[C@H](NC(C)=O)[C@H](C)O4)[C@H](C)O3)[C@@H](C)/C=C/C=C3\CO[C@@H]4[C@H](O)C(C)=C[C@@H](C(=O)O1)[C@]34O)O2 (some centres undefined)	inactive	inactive	11.9 µM (active) and 29.8 µM (active)	inactive		
CC1(C)N=C(N)N=C(N)N1c1ccc(Cl)cc1	inactive	inactive	inactive			-3.82% [at 7.66 µM]
CO[C@@H]1[C@@H](O[C@@H]2O[C@H](C)[C@@H](O[C@H]3C[C@@](C)(O)[C@@H](OC(=O)CC(C)C)[C@H](C)O3)[C@H](N(C)C)[C@H]2O)[C@@H](CC=O)C[C@@H](C)[C@@H](O)/C=C/C=C/C[C@@H](C)OC(=O)C[C@H]1O	inactive	inactive	inactive	inactive	inactive	
CN(C(=O)CO)c1c(I)c(C(=O)NCC(O)CO)c(I)c(C(=O)NCC(O)CO)c1I (centres undefined)	inactive	inactive	inactive	inactive	inactive	
CCCC(CCC)C(N)=O	inactive	inactive	inactive		inactive	0.287% [at 7.66 µM]
C[C@H](/C=C/[C@H](C)C(C)(C)O)[C@H]1CC[C@H]2/C(=C/C=C3C[C@@H](O)C[C@H](O)C3)CCC[C@]12C	inactive	inactive	inactive	inactive	inactive	
NCCC[C@H](N)C(=O)O	inactive	inactive	inactive	inactive	inactive	
CCCCCC(O)/C=C/C=O (centres undefined)	inactive	inactive	inactive	inactive	inactive	
O=C1O[C@H]2[C@H](O)[C@@H]1OC(O)[C@H]2O (some centres undefined)	inactive	inactive	inactive	inactive	inactive	
CNC[C@@H]1CC[C@@H](N)[C@@H](O[C@H]2[C@H](O)[C@@H](O[C@H]3OC[C@](C)(O)[C@H](NC)[C@H]3O)[C@H](N)C[C@@H]2N)O1	inactive	inactive	inactive		inactive	-1.48% [at 7.66 µM]
O=P(O)(O)C(Sc1ccc(Cl)cc1)P(=O)(O)O	inactive	inactive	inactive	inactive	inactive	
C/C1=C2N=C(/C=C3N=C(/C(C)=C4\[N-]C(C(CC(N)=O)C4(C)CCC(=O)NCC(C)OP(=O)([O-])OC4C(CO)OC(n5cnc6cc(C)c(C)cc65)C4O)C4(C)N=C1C(CCC(N)=O)C4(C)CC(N)=O)C(CCC(N)=O)C\3(C)C)C(CCC(N)=O)C/2(C)CC(N)=O.[CH3-].[Co+3] (centres undefined)	23.7 µM (active)	inactive	26.6 µM (active)	inactive	inactive	
Cc1nnc(C(C)C)n1C1C[C@H]2CC[C@@H](C1)N2CC[C@H](NC(=O)C1CCC(F)(F)CC1)c1ccccc1 (some centres undefined)	inactive	inactive	inactive		inactive	-2.27% [at 7.66 µM]

From PubChem BioAssay (Tox21)
